Assay results as given in PubChem BioAssay (Tox21).
Several values for one entry are separate records, joined by “and”; a condition that tells them apart may be missing. Identical values can stand only once. Inconclusive results are not listed. Activity calls are given as the source filed them. Calls follow the shape of the dose curve; as a rule, active = well fitted cell-killing curve with a large enough effect in the repeat runs; inconclusive = weak or mixed curves, or effect the other way; inactive = no such curve, though single readings can be large or run the other way.

Test: qHTS assay to identify small molecule agonists of the estrogen receptor alpha (ER-alpha) signaling pathway in the presence of an antagonist - cell viability counter screen (AID 1259386);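 also: cells exposed to compounds for 22 h at 37 °C before the viability read; nearly all actives have a fitted effect of over 30% in size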
Conditions: VM7Luc4E2 viability, CellTiter-Fluor fluorescence, 22 h; series mostly up to 92.4 µM; activity change, negative = cytotoxicity: at the top concentration
Method in brief: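 Viability counter screen using VM7Luc4E2 (full-length ER-alpha, four ERE-luciferase). The cells were treated with compounds alongside ICI-182,780 10.0nM for 22hr, and live-cell protease fluorescence was quantified with CellTiter-Fluor.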
% is scaled to controls: 0 for no effect and ±100 for the full control effect; potency is read from the fitted curve at half-maximal effect.

SMILES	activity change, negative = cytotoxicity	Potency
CC1=CC[C@H](C(C)C)C=C1	-1.92% (inactive)	
Cc1oc2c(NC(=O)c3c(Cl)cccc3Cl)cccc2c1C(C)(C)O	-1.03% (inactive)	
CN(C)CCCN1c2ccccc2Sc2ccccc21	1.19% [at 42.5 µM] (inactive)	
CCOC(=O)NCCOc1ccc(Oc2ccccc2)cc1	-11.9% (inactive)	
CNCCCN1c2ccccc2CCc2ccccc21	0.161% [at 42.5 µM] (inactive)	
C[C@H]1C[C@H]2[C@@H]3CCC4=CC(=O)C=C[C@]4(C)[C@@]3(Cl)[C@@H](O)C[C@]2(C)[C@@]1(O)C(=O)CO	2.28% [at 42.5 µM] (inactive)	
CN(C)C(=O)NC1(c2ccccc2)CCN(CC[C@@]2(c3ccc(F)c(F)c3)CN(C(=O)c3ccccc3)CCO2)CC1	-9.37% (inactive)	
CC(=O)[O][Al][O]C(C)=O	4.24% (inactive)	
COc1ccc(S(=O)(=O)N2C(=O)[C@@](c3ccccc3OC)(N3C[C@H](O)C[C@H]3C(=O)N(C)C)c3cc(Cl)ccc32)c(OC)c1		27.3 µM (active)
O=C(Nc1ccc(S(=O)(=O)N2CCOCC2)cc1)c1cc(Cl)ccc1NS(=O)(=O)c1ccc(Cl)s1	-0.0487% [at 42.5 µM] (inactive)	
CCOc1ccc(N=Nc2ccc(/C=C/c3ccc(N=Nc4ccc(OCC)cc4)cc3S(=O)(=O)O)c(S(=O)(=O)O)c2)cc1		38 µM (active)
COC(=O)c1ccc(I)cc1S(=O)(=O)NC(=O)Nc1nc(C)nc(OC)n1	4.07% (inactive)	
CN(C)CCN(Cc1ccc(Cl)cc1)c1ccccn1	-7.45% [at 42.5 µM] (inactive)	
O=C(O)C1(C(=O)Nc2ccc(Cl)cc2Cl)CC1	-1.56% (inactive)	
C=CC(=O)OCCOCCOCCOCCOC(=O)C=C		54.8 µM (active) and 68 µM (active)
CC(=O)[O][Al]	-4.19% (inactive)	
CCCCCCOC(=O)NC(=N)c1ccc(NCc2nc3cc(C(=O)N(CCC(=O)OCC)c4ccccn4)ccc3n2C)cc1		26.6 µM (active)
CCN(CC)CCNc1ccc(CNC=O)c2sc3ccc(OC)cc3c(=O)c12		13.7 µM (active)
CC(C)C[C@H]1C(=O)N2CCC[C@H]2[C@]2(O)O[C@](NC(=O)[C@@H]3C=C4c5cccc6[nH]c(Br)c(c56)C[C@H]4N(C)C3)(C(C)C)C(=O)N12	-9.7% [at 42.5 µM] (inactive)	
O=C(NCCO[N+](=O)[O-])c1cccnc1	3.06% [at 42.5 µM] (inactive)	
Nc1ccc(S(=O)(=O)Nc2ccccc2)cc1	2.53% [at 42.5 µM] (inactive)	
CCCCCCc1ccc(-c2ccc(C#N)cc2)cc1	0.0104% (inactive)	
CC[N+]1(CC)CCC(=C(c2ccccc2)c2ccccc2)C1C (configuration not stated)	3.4% [at 42.5 µM] (inactive)	
Cc1cccc(C)c1OCC(=O)N[C@@H](Cc1ccccc1)[C@@H](O)C[C@H](Cc1ccccc1)NC(=O)[C@H](C(C)C)N1CCCNC1=O		29.8 µM (active)
CCC(C)O (configuration not stated)	0.0418% (inactive)	
Cc1ccc(C(C)OC(=O)C2(C)CCC(C(=O)O)C2(C)C)cc1 (configuration not stated)	6.45% [at 42.5 µM] (inactive)	
CCOC(=O)C(F)(F)F	3.34% (inactive)	
